B1: unnamed (peptide)
chain: KKIRLIFTYPSTVGR

Target: AgAbp1
Assay: SPOT peptide array binding signal intensity (averaged, normalized) (arbitrary units (background-subtracted, floor 0; scale differs between SH3 domains)); higher = stronger binding of the SH3 domain to the peptide
Method in brief: (§1)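 E. coli BL21(DE3) was used to express GST-fused SH3 domains from four yeast species, which were then purified on glutathione Sepharose. These were incubated at 10 μg/ml in TBS-based blocking buffer overnight at 4°C on cellulose membranes carrying synthetic 15-mer peptides, in which cysteines were replaced by serines. Binding signal is the replicate average of normalized, background-subtracted spot intensity, in arbitrary units that differ between domains.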

Binder | SPOT peptide array binding signal intensity
B1 | 11

Target: AgBbc1
Assay: as above
Method in brief: as §1

Binder | SPOT peptide array binding signal intensity
B1 | 22.8

Target: AgBem1-D1
Assay: as above
Method in brief: as §1

Binder | SPOT peptide array binding signal intensity
B1 | 241

Target: AgBzz1-D1
Assay: as above
Method in brief: as §1

Binder | SPOT peptide array binding signal intensity
B1 | 22.5

Target: AgBzz1-D2
Assay: as above
Method in brief: as §1

Binder | SPOT peptide array binding signal intensity
B1 | 50

Target: AgCyk3
Assay: as above
Method in brief: as §1

Binder | SPOT peptide array binding signal intensity
B1 | 49

Target: AgFus1
Assay: as above
Method in brief: as §1

Binder | SPOT peptide array binding signal intensity
B1 | 2480

Target: AgHof1
Assay: as above
Method in brief: as §1

Binder | SPOT peptide array binding signal intensity
B1 | 47

Target: AgHse1
Assay: as above
Method in brief: as §1

Binder | SPOT peptide array binding signal intensity
B1 | 1210

Target: AgLsb1
Assay: as above
Method in brief: as §1

Binder | SPOT peptide array binding signal intensity
B1 | 58.8

Target: AgLsb4
Assay: as above
Method in brief: as §1

Binder | SPOT peptide array binding signal intensity
B1 | 577

Target: AgMyo5
Assay: as above
Method in brief: as §1

Binder | SPOT peptide array binding signal intensity
B1 | 2.5

Target: AgNbp2
Assay: as above
Method in brief: as §1

Binder | SPOT peptide array binding signal intensity
B1 | 688

Target: AgRvs167
Assay: as above
Method in brief: as §1

Binder | SPOT peptide array binding signal intensity
B1 | 6.17

Target: AgSho1
Assay: as above
Method in brief: as §1

Binder | SPOT peptide array binding signal intensity
B1 | 426

Target: AgSla1-D1-D2
Assay: as above
Method in brief: as §1

Binder | SPOT peptide array binding signal intensity
B1 | 428

Target: AgSla1-D3
Assay: as above
Method in brief: as §1

Binder | SPOT peptide array binding signal intensity
B1 | 4.5

Target: CaAbp1-D1
Assay: as above
Method in brief: as §1

Binder | SPOT peptide array binding signal intensity
B1 | 504

Target: CaAbp1-D2
Assay: as above
Method in brief: as §1

Binder | SPOT peptide array binding signal intensity
B1 | 268

Target: CaBbc1
Assay: as above
Method in brief: as §1

Binder | SPOT peptide array binding signal intensity
B1 | 86.8

Target: CaBem1-D1
Assay: as above
Method in brief: as §1

Binder | SPOT peptide array binding signal intensity
B1 | 73.5

Target: CaBzz1-D1
Assay: as above
Method in brief: as §1

Binder | SPOT peptide array binding signal intensity
B1 | 142

Target: CaBzz1-D2
Assay: as above
Method in brief: as §1

Binder | SPOT peptide array binding signal intensity
B1 | 99.2

Target: CaCyk3
Assay: as above
Method in brief: as §1

Binder | SPOT peptide array binding signal intensity
B1 | 118

Target: CaFus1
Assay: as above
Method in brief: as §1

Binder | SPOT peptide array binding signal intensity
B1 | 4650

Target: CaHof1
Assay: as above
Method in brief: as §1

Binder | SPOT peptide array binding signal intensity
B1 | 2.25

Target: CaHse1
Assay: as above
Method in brief: as §1

Binder | SPOT peptide array binding signal intensity
B1 | 282

Target: CaLsb1
Assay: as above
Method in brief: as §1

Binder | SPOT peptide array binding signal intensity
B1 | 79.2

Target: CaLsb4
Assay: as above
Method in brief: as §1

Binder | SPOT peptide array binding signal intensity
B1 | 354

Target: CaMyo5
Assay: as above
Method in brief: as §1

Binder | SPOT peptide array binding signal intensity
B1 | 77.2

Target: CaNbp2
Assay: as above
Method in brief: as §1

Binder | SPOT peptide array binding signal intensity
B1 | 966

Target: CaRvs167
Assay: as above
Method in brief: as §1

Binder | SPOT peptide array binding signal intensity
B1 | 274

Target: CaRvs167-3
Assay: as above
Method in brief: as §1

Binder | SPOT peptide array binding signal intensity
B1 | 2180

Target: CaSho1
Assay: as above
Method in brief: as §1

Binder | SPOT peptide array binding signal intensity
B1 | 1570

Target: CaSla1-D1-D2
Assay: as above
Method in brief: as §1

Binder | SPOT peptide array binding signal intensity
B1 | 21

Target: CaSla1-D3
Assay: as above
Method in brief: as §1

Binder | SPOT peptide array binding signal intensity
B1 | 487

Target: ScAbp1
Assay: as above
Method in brief: as §1

Binder | SPOT peptide array binding signal intensity
B1 | 15

Target: ScBbc1
Assay: as above
Method in brief: as §1

Binder | SPOT peptide array binding signal intensity
B1 | 4.75

Target: ScBem1-D1
Assay: as above
Method in brief: as §1

Binder | SPOT peptide array binding signal intensity
B1 | 19

Target: ScBzz1-D1
Assay: as above
Method in brief: as §1

Binder | SPOT peptide array binding signal intensity
B1 | 23

Target: ScBzz1-D2
Assay: as above
Method in brief: as §1

Binder | SPOT peptide array binding signal intensity
B1 | 325

Target: ScCyk3
Assay: as above
Method in brief: as §1

Binder | SPOT peptide array binding signal intensity
B1 | 210

Target: ScFus1
Assay: as above
Method in brief: as §1

Binder | SPOT peptide array binding signal intensity
B1 | 3720

Target: ScHof1
Assay: as above
Method in brief: as §1

Binder | SPOT peptide array binding signal intensity
B1 | 1.75

Target: ScHse1
Assay: as above
Method in brief: as §1

Binder | SPOT peptide array binding signal intensity
B1 | 1750

Target: ScLsb1
Assay: as above
Method in brief: as §1

Binder | SPOT peptide array binding signal intensity
B1 | 32

Target: ScLsb2
Assay: as above
Method in brief: as §1

Binder | SPOT peptide array binding signal intensity
B1 | 5

Target: ScLsb3
Assay: as above
Method in brief: as §1

Binder | SPOT peptide array binding signal intensity
B1 | 389

Target: ScLsb4
Assay: as above
Method in brief: as §1

Binder | SPOT peptide array binding signal intensity
B1 | 60

Target: ScMyo3
Assay: as above
Method in brief: as §1

Binder | SPOT peptide array binding signal intensity
B1 | 4

Target: ScMyo5
Assay: as above
Method in brief: as §1

Binder | SPOT peptide array binding signal intensity
B1 | 5

Target: ScNbp2
Assay: as above
Method in brief: as §1

Binder | SPOT peptide array binding signal intensity
B1 | 744

Target: ScPex13
Assay: as above
Method in brief: as §1

Binder | SPOT peptide array binding signal intensity
B1 | 14.5

Target: ScRvs167
Assay: as above
Method in brief: as §1

Binder | SPOT peptide array binding signal intensity
B1 | 26.2

Target: ScSho1
Assay: as above
Method in brief: as §1

Binder | SPOT peptide array binding signal intensity
B1 | 2150

Target: ScSla1-D1-D2
Assay: as above
Method in brief: as §1

Binder | SPOT peptide array binding signal intensity
B1 | 83.5

Target: ScSla1-D3
Assay: as above
Method in brief: as §1

Binder | SPOT peptide array binding signal intensity
B1 | 57.8

Target: SpAbp1-D1
Assay: as above
Method in brief: as §1

Binder | SPOT peptide array binding signal intensity
B1 | 132

Target: SpBbc1
Assay: as above
Method in brief: as §1

Binder | SPOT peptide array binding signal intensity
B1 | 41

Target: SpBzz1-D1
Assay: as above
Method in brief: as §1

Binder | SPOT peptide array binding signal intensity
B1 | 133

Target: SpBzz1-D2
Assay: as above
Method in brief: as §1

Binder | SPOT peptide array binding signal intensity
B1 | 0.5

Target: SpCyk3
Assay: as above
Method in brief: as §1

Binder | SPOT peptide array binding signal intensity
B1 | 92

Target: SpHof1
Assay: as above
Method in brief: as §1

Binder | SPOT peptide array binding signal intensity
B1 | 315

Target: SpHof1-2
Assay: as above
Method in brief: as §1

Binder | SPOT peptide array binding signal intensity
B1 | 91

Target: SpHof1-3
Assay: as above
Method in brief: as §1

Binder | SPOT peptide array binding signal intensity
B1 | 872

Target: SpHse1
Assay: as above
Method in brief: as §1

Binder | SPOT peptide array binding signal intensity
B1 | 910

Target: SpLsb1
Assay: as above
Method in brief: as §1

Binder | SPOT peptide array binding signal intensity
B1 | 2

Target: SpLsb4
Assay: as above
Method in brief: as §1

Binder | SPOT peptide array binding signal intensity
B1 | 210

Target: SpMyo1
Assay: as above
Method in brief: as §1

Binder | SPOT peptide array binding signal intensity
B1 | 14

Target: SpNbp2
Assay: as above
Method in brief: as §1

Binder | SPOT peptide array binding signal intensity
B1 | 1780

Target: SpPex13
Assay: as above
Method in brief: as §1

Binder | SPOT peptide array binding signal intensity
B1 | 24

Target: SpRvs167
Assay: as above
Method in brief: as §1

Binder | SPOT peptide array binding signal intensity
B1 | 21

Target: SpSla1-D1-D2
Assay: as above
Method in brief: as §1

Binder | SPOT peptide array binding signal intensity
B1 | 5

Target: SpSla1-D3
Assay: as above
Method in brief: as §1

Binder | SPOT peptide array binding signal intensity
B1 | 49

Source: the supplement of paper PMC4466140
